A selection: hits, their analogues and other compounds. The true share with any hit is near 4.3%.
AF4-AF9 inh – inhibitors of human MLL-AF4/AF9 interaction; AlphaScreen, biotin-AF4 peptide binding to FLAG-AF9; inhibition, % at 10 µM; P42568; 350,000 tested, 0.47% active;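 active = every replicate reaching a set inhibition limit, whatever the replicate mean, cut at about 25% in these data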;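 note: 0% = plate neutral control median and 100% = total signal loss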
FGF22 binding-1 – FGF22 (human) thermal shift binding; recombinant FGF22 thermal shift, SYPRO orange fluorescence; percent of sucrose octasulfate shift, DMSO zero; Q9HCT0; activity (Tm shift, normalised), % at 9.99 µM; 340,000 tested, 1.5% active;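 active = mean Tm shift, scaled 0 neutral to 100 positive control, at about 1.3% or above, every replicate too, limit read from the data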
Target sequence (Q9HCT0 whole entry, looked up): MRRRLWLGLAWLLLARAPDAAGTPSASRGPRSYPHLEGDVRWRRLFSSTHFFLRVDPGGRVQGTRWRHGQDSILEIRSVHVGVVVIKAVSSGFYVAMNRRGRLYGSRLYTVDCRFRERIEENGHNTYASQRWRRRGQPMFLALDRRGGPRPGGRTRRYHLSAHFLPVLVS
SMARCA2 activ – increases SMARCA2 function in MMTV reporter cells; MG213 cells, MMTV-luciferase reporter, dexamethasone, overnight; activation, % at 9.1 µM; 370,000 tested, 1% active; AID 652017; in the data active = activation above about 7.8%;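 note: 0% = vehicle wells and 100% = reference activator wells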
esBAF inh – SWI/SNF esBAF complex inhibition; mouse ES cells, Bmi1-luciferase knock-in reporter, 24 h; 100% = twice the neutral-well signal; reporter increase, % at 12.5 µM; 350,000 tested, 2% active; in the data active = activation above about 40%;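 note: 0% = median of the plate's neutral control wells and 100% = double that signal; a rise in the Bmi1 reporter signal indicates esBAF inhibition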
Wnt bcat act – activates Wnt/beta-catenin signaling in a reporter cell assay | activator, plate reader | activation, % at 9.35 µM | 300,000 tested, 1.2% active | AID 743398; in the data active = activation above about 30%, passing the limit was not always enough;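 note: 0% = neutral control wells and 100% = positive control wells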
MITF TRPM1 HTS – MITF TRPM1 promoter activation in melanoma cells. 300,000 tested, 0.75% active. activation, % at 12.5 µM. SK-MEL-5 TRPM1-promoter luciferase, 24 h; % of positive control, neutral wells = 0;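 active = mean activation of at least 80% with every replicate also reaching 80%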;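 note: 0% = neutral control wells and 100% = parthenolide positive control wells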
FGF22 binding-2 – FGF22 (human) binding in thermal shift; thermal shift activity, °C (ΔTm) at 38 µM; recombinant FGF22 thermal shift, SYPRO orange fluorescence; shares compounds with FGF22 binding-1; 1,000 tested, 2% active;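 active = fitted rise in melting shift crosses a set limit at or below the top valid dose tested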
FGF22 TSA DP – binds human FGF22 shifting its melting temperature | shares compounds with FGF22 binding-1 | Thermal shift assay, SYPRO orange, melting temperature shift | Tm shift (activity), % at 38 µM | 50 tested, under 10 active | AID 743017;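 active = compounds whose fitted dose curve of melting temperature shift rises past a set threshold within the tested doses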
TSA no protein – compound-only SYPRO artifact for FGF22 binders | shares compounds with FGF22 binding-1 | compound-only SYPRO orange thermal shift counter-screen, no protein | AC50, µM (titrated, usually from 38 µM) | 1,000 tested, 2% active;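 active = rising signal whose fitted curve reaches the 0.54 level within the top valid dose, showing a melting point, actives reach about 13 µM in these data; inactive = the rest, including activity in the opposite direction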; note: value is where the raw curve crosses a fixed level and not half-maximal
* hit, by the source's call; i = inactive; . = no result shown; [ ] = remark or other dose.

SMILES	AF4-AF9 inh	FGF22 binding-1	SMARCA2 activ	esBAF inh	Wnt bcat act	MITF TRPM1 HTS	FGF22 binding-2	TSA no protein	others
S=c1[nH]c2cc3ccccc3cc2[nH]1	-5	2.1*	-1	.	-9	-4	0.069	i
COc1ccc([N+](=O)[O-])cc1/C=N/Nc1nn[nH]n1	-3	1.5*	-3	.	2	-8	-0.04	i
CCN1[C@@H]2c3ccc(C4=CCCCC4)c(=O)n3C[C@H]1[C@H](CO)[C@H]2C(=O)NCCc1ccncc1	1	.	.	-5	.	.	.	.
O=c1cc[nH]c2ccc(Cl)cc12	2	72*	-3	0	-1	.	0.18	i
CCCNC(=O)c1cc(C2CCCCN2C(=O)c2ccc3ccccc3c2)on1 (stereo not drawn)	-4	0	0	0	-1	.	.	.
C/C(=N\NC(=O)CNC(=O)c1ccncc1)c1ccc(C)cc1	0	1.6*	-4	.	-2	-9	0.043	i
O=C(Cn1cc(C(F)(F)F)ccc1=O)N1CCCc2ccccc21	-1	0	-3	-2	-4	5	.	.
C/C=C/c1ccc2c(c1)O[C@H](CN(C)Cc1cncnc1)[C@H](C)CN([C@H](C)CO)S2(=O)=O	-2	0	.	-2	.	.	.	.
CCOC(=O)CC[C@@H]1CC[C@]2(CCCN(C(=O)C3CCCCC3)C2)O1	.	.	-3	.	.	.	.	.
O=C(Nc1ccccc1)c1cc2ccccc2c(=O)s1	-5	0	1	.	.	77	.	.
CC(C)C#Cc1ccc([C@H]2[C@H](CO)N3C(=O)CN(C(=O)C4CCCCC4)C[C@@H]23)cc1	-9	1.6*	.	.	.	.	0.47	i
COc1ccc2c3c([nH]c2c1)[C@@H](CO)N(C(=O)Nc1ccc(F)cc1)CC31CCN(Cc2cc(F)ccc2F)CC1	5	0	.	.	.	.	.	.
O=C(C[C@@H]1C=C[C@H](NC(=O)c2cccc(F)c2)[C@H](CO)O1)NCc1ccccc1	-2	20*	.	3	.	.	-0.14	i
CCCCC(=O)Nc1ccc2oc(-c3cccnc3)nc2c1	.	.	1	23	.	39	.	.
CCNC(=O)C[C@@H]1CC[C@@H]2[C@H](COc3ccc(NC(=O)C4CCCCC4)cc3C(=O)N2C)O1	-1	-1	.	-6	.	.	.	.
CCCCNC(=S)NNC(=O)c1csc(C(C)C)c1	.	.	2	26	.	.	.	.
COCC(=O)Nc1ccc2c(c1)C(=O)N(C)[C@@H]1CC[C@H](CC(=O)NCc3cccc(F)c3)O[C@H]1CO2	.	0	.	-1	.	.	.	.
C[C@@H]1CN([C@H](C)CO)C(=O)c2cc(-c3ccccc3F)cnc2O[C@H]1CN(C)Cc1cccc(C(=O)O)c1	-5	0	.	-5	.	.	.	.
O=C(NCCc1c[nH]c2ccccc12)c1ccc(Cl)cc1	4	2.4*	2	39	18	.	-0.006	i	FGF22 TSA DP=0
C[C@@H]1CCCCO[C@@H](CN(C)C(=O)NC2CCCCC2)[C@H](C)CN([C@H](C)CO)C(=O)c2cc(N(C)C)ccc2O1	.	-1	.	-5	.	.	.	.
C[C@@H]1CN([C@H](C)CO)C(=O)c2cccc(NS(=O)(=O)c3ccccc3)c2O[C@H]1CN(C)S(=O)(=O)c1cccs1	-1	1	.	1	.	.	.	.
O=S(=O)(Nc1cccc(-c2ccc(N3CCCCCC3)nn2)c1)c1ccccc1F	-1	0	4	.	26	72	.	.
O=C(Nc1cc(Cl)cc(Cl)c1)N[C@@H]1CC[C@@H](CCNS(=O)(=O)c2cccc(F)c2)O[C@H]1CO	-1	2.6*	.	3	.	.	-0.22[42 µM]	i	FGF22 TSA DP=0
O=C(c1cccc(C(=O)N2CCN(Cc3ccccc3)CC2)c1)N1CCN(Cc2ccccc2)CC1	.	.	-2	-6	.	-11	.	.
Cc1ccc(S(=O)(=O)N[C@H]2CC[C@H](CCn3cc(C4CCCC4)nn3)O[C@@H]2CO)cc1	-11	0	.	13	.	.	.	.
SMILES	AF4-AF9 inh	FGF22 binding-1	SMARCA2 activ	esBAF inh	Wnt bcat act	MITF TRPM1 HTS	FGF22 binding-2	TSA no protein	others
C[C@@H]1CN([C@@H](C)CO)C(=O)c2cc(NC(=O)Nc3ccc(C(F)(F)F)cc3)ccc2O[C@@H]1CN(C)Cc1ccc(C(=O)O)cc1	0	2.5*	.	5	.	.	0.03	i
CNC(=O)C[C@H]1CC[C@H]2[C@@H](COc3ccc(NC(=O)c4ccccc4Cl)cc3C(=O)N2C)O1	-2	0	.	-8	.	.	.	.
C[C@H](NC(=O)C[C@H]1CC[C@H](NC(=O)Cc2ccccn2)[C@H](CO)O1)c1ccccc1	0	0	.	-9	.	.	.	.
C[C@H](CO)N1C[C@H](C)[C@H](CN(C)S(C)(=O)=O)Oc2ccc(NC(=O)Cc3cn(C)c4ccccc34)cc2CC1=O	-2	0	.	2	.	.	.	.
O=C(NCC1CCCCC1)c1cccnc1Cl	-4	1.5*	0	7	1	8	0.23	i
CC(C)(CNS(=O)(=O)c1ccc2c(c1)OCCO2)N1CCOCC1	-2	1.4*	1	-9	0	7	-0.061	i
O=C(CCCc1ccccc1)Nc1cccc([N+](=O)[O-])c1	7	1	1	31	10	.	.	.
Cc1noc(C)c1NC(=O)N[C@H]1CC[C@@H](CCNC(=O)C2CCC2)O[C@@H]1CO	-5	0	.	-5	.	.	.	.
COc1cccc(C#Cc2ccc([C@H]3[C@@H](CO)N4C(=O)CN(C(=O)c5ccccc5)C[C@@H]34)cc2)c1	-3	1.4*	.	.	.	.	0.001[42 µM]	i
CCCNC(=O)COC(=O)c1ccccc1C(=O)N(C)C1CCCCC1	-1	14*	1	-2	-5	-3	-0.085	i	FGF22 TSA DP=0
COc1ccc(C(=O)N2C[C@H]3[C@@H](c4ccccc42)[C@@H](CO)N3C(=O)c2ccc(F)cc2)cc1	0	1.8*	.	4	.	.	0.061[42 µM]	i
COc1ccc(NC(=O)N(C)C[C@@H]2Oc3ccc(NS(=O)(=O)c4cccs4)cc3CC(=O)N([C@H](C)CO)C[C@H]2C)cc1	.	28*	.	-6	.	.	-0.011	i
CNC(=O)C[C@H]1CC[C@@H]2[C@H](COc3ccc(NC(=O)c4ccccc4OC)cc3C(=O)N2C)O1	1	2.6*	.	18	.	.	-0.021	i

Screens from PubChem BioAssay.
